Read-out in experiment [1]: glucuronosyltransferase (UGT1A1), UGT1A1 (gene 54658)
As to the kind of experiment: CLD_UGT1A1_6hr: CellzDirect (CLD) Gene Expression Assay for glucuronosyltransferase (UGT1A1) at 6 hours (AID 2283672). The method in brief: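 Primary human hepatocytes from two donor preparations, dosed with fresh solutions in 0.2% DMSO, harvested at 6 h. UGT1A1 mRNA measured by qNPA chemiluminescence; induction fitted upward versus DMSO.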

Read-out in experiment [2]: xenobiotic metabolism (CYP1A1), CYP1A1 (gene 1543)
Description: CLD_CYP1A1_24hr: CellzDirect (CLD) Gene Expression Assay for xenobiotic metabolism (CYP1A1) at 24 hours (AID 2283673). The method, boiled down: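 Primary human hepatocytes dosed daily with fresh solutions in 0.2% DMSO vehicle. mRNA measured at 24 h by quantitative nuclease protection assay with chemiluminescence; gain-of-signal fit versus DMSO, with morphology-based cytotoxicity flags.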

Read-out in experiment [3]: Cytochrome P450 2B6 (Homo sapiens) (UniProt P20813)
Description: CLD_CYP2B6_6hr: CellzDirect (CLD) Gene Expression Assay for xenobiotic metabolism (CYP2B6) at 6 hours (AID 2283677).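 Note: actives raise CYP2B6 transcript above DMSO baseline so AC50 marks an inducer.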 The method, boiled down:
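Primary human hepatocytes dosed with chemicals at multiple concentrations, vehicle 0.2% DMSO; CYP2B6 mRNA induction measured 6 h after dosing by quantitative nuclease protection assay with chemiluminescence, gain of signal fitted relative to DMSO.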

Experiment [4] in a line: CCTE_Padilla_ZF_144hpf_TERATOSCORE: (Legacy) CCTE's 144 Hour Post-fertilization zebrafish Assay Teratoscore, Padilla Lab (AID 2283679; active = hit-call score of the fitted dose curve at least 0.9, where 1 is the maximum; inactive = score below 0.9;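 for AC50: zebrafish embryos with chorions exposed by immersion from 6-8 hpf to 5 dpf with daily renewal; teratogenicity score from eye scoring of death hatching and malformations at 144 hpf; higher score means more developmental defects relative to DMSO baseline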). The method, boiled down: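 Larvae scored by eye at 144 hpf for death, hatching and malformations after a day in clean Hanks'. Before that, daily-renewed exposure at 80 uM (0.4% DMSO, 26C) from roughly 6-8 hpf through 5 dpf, 4 embryos per chemical.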

Read-out in experiment [5]: Glyceraldehyde-3-phosphate dehydrogenase (Homo sapiens) (UniProt P04406)
As to the kind of experiment: CLD_GAPDH_6hr: CellzDirect (CLD) Gene Expression Assay for Baseline Control (Glyceraldehyde 3-phosphate dehydrogenase) at 6 hours (AID 2283681).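 Note: active means increased signal relative to DMSO vehicle.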 The method in brief:
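Primary human hepatocytes from two donor preparations, dosed at multiple concentrations with 0.2% DMSO vehicle; GAPDH mRNA measured 6 h after dosing by chemiluminescent quantitative nuclease protection assay (qNPA) on denatured lysates. Serves as background control; cytotoxicity annotated by morphology.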

Read-out in experiment [6]: HMG-CoA synthase (HMGCS2), HMGCS2 (gene 3158)
Description: CLD_HMGCS2_6hr: CellzDirect (CLD) Gene Expression Assay for HMG-CoA synthase (HMGCS2) at 6 hours (AID 2283682).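 Note: actives raise HMGCS2 transcript above the 0.2% DMSO vehicle baseline.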 The method, boiled down:
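Primary human hepatocytes dosed daily with fresh chemical, 0.2% DMSO vehicle; HMGCS2 mRNA measured at 6 h by qNPA chemiluminescence. Gain of signal fitted against DMSO; cytotoxicity flagged from phase-contrast morphology.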

Read-out in experiment [7]: xenobiotic metabolism (CYP1A2), CYP1A2 (gene 1544)
As to the kind of experiment: CLD_CYP1A2_24hr: CellzDirect (CLD) Gene Expression Assay for xenobiotic metabolism (CYP1A2) at 24 hours (AID 2283683). The method in brief:
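Primary human hepatocytes from two donor preparations dosed daily with multiple concentrations of chemical, 0.2% DMSO vehicle. CYP1A2 mRNA at 24 h quantified by qNPA chemiluminescence; gain of signal analyzed relative to DMSO. Cytotoxicity flagged by phase-contrast morphology.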

Read-out in experiment [8]: ABC Transporter (ABCB1), ABCB1 (gene 5243)
Description: CLD_ABCB1_24hr: CellzDirect (CLD) Gene Expression Assay for ABC Transporter (ABCB1) at 24 hours (AID 2283684). The method, boiled down:
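Primary human hepatocytes, two donor preparations, dosed daily with fresh solutions; vehicle 0.2% DMSO; harvested at 24 h. ABCB1 mRNA measured by quantitative nuclease protection assay (chemiluminescence); morphology-based cytotoxicity annotated.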

Read-out in experiment [9]: Cytochrome P450 2C9 (Homo sapiens) (UniProt P11712)
As to the kind of experiment: CLD_CYP2C9_24hr: CellzDirect (CLD) Gene Expression Assay for xenobiotic metabolism (CYP2C9) at 24 hours (AID 2283688). The method in brief:
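Primary human hepatocytes from two donor preparations, dosed daily for two days at multiple concentrations; vehicle 0.2% DMSO. CYP2C9 mRNA induction at 24 h measured by qNPA chemiluminescence relative to DMSO; cytotoxicity annotated from morphology.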

Read-out in experiment [10]: alkyl and aryl transferase (GSTA2), GSTA2 (gene 2939)
Description: CLD_GSTA2_24hr: CellzDirect (CLD) Gene Expression Assay for alkyl and aryl transferase (GSTA2) at 24 hours (AID 2283693). The method, boiled down:
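Primary human hepatocytes (two donor preparations) dosed daily for two days with chemicals at multiple concentrations (vehicle 0.2% DMSO); GSTA2 mRNA at 24 h measured by qNPA chemiluminescence, gain-of-signal versus DMSO.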

Read-out in experiment [11]: Cytochrome P450 2B6 (Homo sapiens) (UniProt P20813)
As to the kind of experiment: CLD_CYP2B6_48hr: CellzDirect (CLD) Gene Expression Assay for xenobiotic metabolism (CYP2B6) at 48 hours (AID 2283699).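 Note: actives raise transcript level above DMSO so potency reflects induction.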 The method in brief: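 Primary human hepatocytes dosed daily for two days over multiple concentrations, 0.2% DMSO vehicle; CYP2B6 mRNA quantified at 48 h by qNPA chemiluminescence. Induction fitted as gain of signal versus DMSO; cytotoxicity annotated by morphology.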

Read-out in experiment [12]: Cytochrome P450 2C19 (Homo sapiens) (UniProt P33261)
Description: CLD_CYP2C19_24hr: CellzDirect (CLD) Gene Expression Assay for xenobiotic metabolism (CYP2C19) at 24 hours (AID 2283687).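 Note: activity means mRNA induction above DMSO vehicle baseline.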 The method, boiled down:
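Primary human hepatocytes (two donor preparations) dosed daily with fresh test chemical in 0.2% DMSO vehicle; CYP2C19 mRNA induction measured at 24 h by quantitative nuclease protection assay with chemiluminescence, fitted for gain of signal versus DMSO.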

Read-out in experiment [13]: Cytochrome P450 3A4 (Homo sapiens) (UniProt P08684)
As to the kind of experiment: CLD_CYP3A4_24hr: CellzDirect (CLD) Gene Expression Assay for xenobiotic metabolism (CYP3A4) at 24 hours (AID 2283689). The method, boiled down:
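Primary human hepatocytes from two donors dosed daily with fresh compound for two days, 0.2% DMSO vehicle. CYP3A4 mRNA at 24 hr by qNPA chemiluminescence; gain-of-signal fit versus DMSO, cytotoxicity flagged by morphology.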

Read-out in experiment [14]: organic anion transporter (SLCO1B1), SLCO1B1 (gene 10599)
As to the kind of experiment: CLD_SLCO1B1_24hr: CellzDirect (CLD) Gene Expression Assay for organic anion transporter (SLCO1B1) at 24 hours (AID 2283690). The method in brief: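 Primary human hepatocytes (two donor preparations) dosed daily for two days with chemicals at multiple concentrations, 0.2% DMSO vehicle. SLCO1B1 mRNA at 24 h measured by qNPA chemiluminescence; induction fitted relative to DMSO.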

Read-out in experiment [15]: HMG-CoA synthase (HMGCS2), HMGCS2 (gene 3158)
As to the kind of experiment: CLD_HMGCS2_24hr: CellzDirect (CLD) Gene Expression Assay for HMG-CoA synthase (HMGCS2) at 24 hours (AID 2283691). The method, boiled down:
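Primary human hepatocytes from two donor preparations, dosed daily with fresh solutions; vehicle 0.2% DMSO, 24 h harvest. HMGCS2 mRNA quantified by qNPA with S1 nuclease digestion and chemiluminescence; gain fitted versus DMSO, cytotoxicity annotated by morphology.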

Read-out in experiment [16]: Cytochrome P450 3A4 (Homo sapiens) (UniProt P08684)
As to the kind of experiment: CLD_CYP3A4_6hr: CellzDirect (CLD) Gene Expression Assay for xenobiotic metabolism (CYP3A4) at 6 hours (AID 2283680). The method, boiled down: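 Primary human hepatocytes (two donor preparations) dosed; CYP3A4 mRNA harvested at 6 h and quantified by qNPA chemiluminescence. Gain of signal fitted against 0.2% DMSO vehicle; cytotoxicity flagged by phase-contrast morphology.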

Read-out in experiment [17]: Cytochrome P450 2C19 (Homo sapiens) (UniProt P33261)
Description: CLD_CYP2C19_6hr: CellzDirect (CLD) Gene Expression Assay for xenobiotic metabolism (CYP2C19) at 6 hours (AID 2283678). The method in brief: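 Primary human hepatocytes from two donor preparations were dosed daily, with 0.2% DMSO as vehicle, and harvested 6 h after dosing. CYP2C19 mRNA induction was measured by qNPA chemiluminescence and fitted as gain of signal against DMSO.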

Read-out in experiment [18]: Cytochrome P450 2B6 (Homo sapiens) (UniProt P20813)
As to the kind of experiment: CLD_CYP2B6_24hr: CellzDirect (CLD) Gene Expression Assay for xenobiotic metabolism (CYP2B6) at 24 hours (AID 2283686). The method, boiled down: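 Primary human hepatocytes dosed daily for two days with fresh solutions, harvested at 24 hours; mRNA induction quantified by qNPA chemiluminescence, gain of signal vs 0.2% DMSO vehicle. Cytotoxicity annotated from phase-contrast morphology.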

Read-out in experiment [19]: glucuronosyltransferase (UGT1A1), UGT1A1 (gene 54658)
As to the kind of experiment: CLD_UGT1A1_24hr: CellzDirect (CLD) Gene Expression Assay for glucuronosyltransferase (UGT1A1) at 24 hours (AID 2283696). The method, boiled down: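 Primary human hepatocytes from two donor preparations were dosed (0.2% DMSO vehicle) and harvested at 24 h; UGT1A1 mRNA induction was quantified by chemiluminescent qNPA, fitted as gain relative to DMSO.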

We go through nine compounds from PubChem BioAssay (EPA / NIEHS).

“And” between values parts separate entries of the source, which are not always exact repeats. Equal entries are not always repeated. Inconclusive results are not listed. The source made the active and inactive calls. Rule for the calls, unless noted: active = hit-call score of the fitted dose curve at least 0.9, where 1 is the maximum; inconclusive = response in the unintended direction; inactive = score below 0.9.

Glyceraldehyde-3-phosphate dehydrogenase (Homo sapiens), sequence (P04406 whole entry, looked up): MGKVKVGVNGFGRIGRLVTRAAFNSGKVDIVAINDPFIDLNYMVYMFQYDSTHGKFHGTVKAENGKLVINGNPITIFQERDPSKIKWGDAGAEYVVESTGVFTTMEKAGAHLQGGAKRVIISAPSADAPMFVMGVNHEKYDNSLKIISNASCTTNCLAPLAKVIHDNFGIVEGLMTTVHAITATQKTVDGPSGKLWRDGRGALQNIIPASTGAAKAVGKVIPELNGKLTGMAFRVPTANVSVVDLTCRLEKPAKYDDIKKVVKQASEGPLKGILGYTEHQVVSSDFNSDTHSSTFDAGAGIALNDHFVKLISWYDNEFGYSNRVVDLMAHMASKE
Cytochrome P450 3A4 (Homo sapiens), sequence (P08684 whole entry, looked up): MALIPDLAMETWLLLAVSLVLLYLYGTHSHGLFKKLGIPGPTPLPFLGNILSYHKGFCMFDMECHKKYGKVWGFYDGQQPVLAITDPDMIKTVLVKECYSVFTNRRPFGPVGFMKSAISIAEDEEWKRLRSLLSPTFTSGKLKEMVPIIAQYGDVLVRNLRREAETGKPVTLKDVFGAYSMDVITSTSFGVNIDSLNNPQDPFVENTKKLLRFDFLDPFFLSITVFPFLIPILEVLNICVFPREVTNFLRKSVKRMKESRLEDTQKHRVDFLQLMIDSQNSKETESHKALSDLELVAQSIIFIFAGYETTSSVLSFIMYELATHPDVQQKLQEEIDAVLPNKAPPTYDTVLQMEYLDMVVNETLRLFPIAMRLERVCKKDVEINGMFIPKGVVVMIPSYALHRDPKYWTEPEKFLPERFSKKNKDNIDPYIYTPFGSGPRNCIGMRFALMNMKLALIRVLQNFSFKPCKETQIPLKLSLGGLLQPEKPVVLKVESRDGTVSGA
Cytochrome P450 2C19 (Homo sapiens), sequence (P33261 whole entry, looked up): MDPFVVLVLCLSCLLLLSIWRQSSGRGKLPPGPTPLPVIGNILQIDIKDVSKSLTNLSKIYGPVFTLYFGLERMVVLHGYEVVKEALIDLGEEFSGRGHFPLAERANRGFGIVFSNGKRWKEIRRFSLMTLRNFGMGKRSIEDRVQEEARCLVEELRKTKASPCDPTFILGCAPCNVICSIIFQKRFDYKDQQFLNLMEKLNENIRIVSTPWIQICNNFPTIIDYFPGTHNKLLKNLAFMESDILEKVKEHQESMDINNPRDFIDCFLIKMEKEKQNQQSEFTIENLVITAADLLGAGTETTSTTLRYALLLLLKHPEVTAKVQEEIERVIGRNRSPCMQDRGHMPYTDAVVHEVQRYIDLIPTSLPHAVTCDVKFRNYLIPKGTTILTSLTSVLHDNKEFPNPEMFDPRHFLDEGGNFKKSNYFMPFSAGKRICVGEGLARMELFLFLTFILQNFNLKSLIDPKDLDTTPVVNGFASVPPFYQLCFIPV

What is called AC50 is the concentration giving half of the maximal activity seen. Turning to `C=CCC1=C(C)[C@@H](OC(=O)[C@@H]2[C@@H](C=C(C)C)C2(C)C)CC1=O`, the outcome in experiment [1], in experiment [2], in [5], in experiment [6], in [7] and in experiment [8] was inactive. Besides, the compound was classed as inactive in experiment [9] and in experiment [10]. Besides, the concentration at half-maximal activity (AC50) in [3] was 5.86 µM (active); in [4] it was 3.51 µM (active); in [11], 4.38 µM (active).
Regarding `Oc1ccccc1-c1ccccc1`, the compound was classed as inactive in experiment [1], in experiment [3], in experiment [5], in experiment [12], in [9] and in [13]. Further, the result in experiment [14], in experiment [15] and in experiment [10] was inactive. Also, the AC50 is 35.9 µM (active) in experiment [2], 53.4 µM (active) in experiment [4], 20 µM (active) in experiment [7] and 8.64 µM (active) in experiment [11].
In the case of `CCCN(CCC)c1c([N+](=O)[O-])cc(S(N)(=O)=O)cc1[N+](=O)[O-]`, the outcome in [1], in experiment [16], in experiment [6], in [8] and in [9] was inactive. The concentration at half-maximal activity (AC50) in experiment [2] was 4.81 µM (active); in [4] it was 15.8 µM (active) and 15.6 µM (active); in experiment [13], 11.1 µM (active).
In the case of `CN(C)C(=S)SSC(=S)N(C)C`, the AC50 was 35 µM (active) in experiment [2] and 0.0128 µM (active) in experiment [4]. Besides, the result in experiment [5], in experiment [6], in experiment [8], in experiment [13], in experiment [10] and in experiment [11] was inactive.
For `CC(C)(C)c1ccc(CSc2cnn(C(C)(C)C)c(=O)c2Cl)cc1`, the half-maximal activity concentration (AC50) was 20 µM (active) in [2] and 39.3 µM (active) in experiment [13]. Moreover, the call in experiment [5], in experiment [6], in experiment [7], in experiment [8], in experiment [12] and in [14] was inactive. The compound was called inactive in experiment [10] and in experiment [11].
For `CON(C)C(=O)Nc1ccc(Cl)c(Cl)c1`, the call in experiment [1], in experiment [16] and in [13] was inactive. Also, the AC50 in [2] is 1.82 µM (active); in experiment [3] it was 1.83 µM (active); in [4] it was 60.1 µM (active); in [7], 1.29 µM (active); in [11], 1.31 µM (active).
On to `COP(N)(=O)SC` (stereo not given), for which the call in experiment [2], in experiment [17], in experiment [4], in experiment [16], in [6] and in experiment [8] was inactive. The compound was called inactive in [12], in experiment [9] and in [14].
Take `CCNc1nc(Cl)nc(NCC)n1`: the call in [1], in [4], in experiment [5], in experiment [8], in [9] and in [14] was inactive. Further, in [10], the compound was classed as inactive. For the same compound, the AC50 is 5.56 µM (active) in experiment [2], 7.74 µM (active) in experiment [3], 5.26 µM (active) in experiment [7] and 6.18 µM (active) in experiment [11].
In the case of `O=C(Nc1ccccc1)Nc1ccnc(Cl)c1`, the result in experiment [1], in experiment [5], in experiment [6], in experiment [13], in experiment [14] and in experiment [19] was inactive. The AC50 is 10.4 µM (active) in [2]; 20 µM (active) in experiment [3]; 66 µM (active) in experiment [4]; 7.19 µM (active) in experiment [7]; 8.15 µM (active) in [18]; 6.77 µM (active) in experiment [11].
